Source: PubChem BioAssay (EPA / NIEHS)
Inconclusive results are not listed. The source made the active and inactive calls. The calls were made as follows: active = hit-call score of the fitted dose curve at least 0.9, where 1 is the maximum; inconclusive = response in the unintended direction; inactive = score below 0.9.

Each compound was assayed on Broad substrate specificity ATP-binding cassette transporter ABCG2 (Homo sapiens) (UniProt Q9UNQ0) (assay: CLD_ABCG2_6hr: CellzDirect (CLD) Gene Expression Assay for ABC Transporter (ABCG2) at 6 hours (AID 2283660)).
Broad substrate specificity ATP-binding cassette transporter ABCG2 (Homo sapiens), sequence (Q9UNQ0 whole entry, looked up): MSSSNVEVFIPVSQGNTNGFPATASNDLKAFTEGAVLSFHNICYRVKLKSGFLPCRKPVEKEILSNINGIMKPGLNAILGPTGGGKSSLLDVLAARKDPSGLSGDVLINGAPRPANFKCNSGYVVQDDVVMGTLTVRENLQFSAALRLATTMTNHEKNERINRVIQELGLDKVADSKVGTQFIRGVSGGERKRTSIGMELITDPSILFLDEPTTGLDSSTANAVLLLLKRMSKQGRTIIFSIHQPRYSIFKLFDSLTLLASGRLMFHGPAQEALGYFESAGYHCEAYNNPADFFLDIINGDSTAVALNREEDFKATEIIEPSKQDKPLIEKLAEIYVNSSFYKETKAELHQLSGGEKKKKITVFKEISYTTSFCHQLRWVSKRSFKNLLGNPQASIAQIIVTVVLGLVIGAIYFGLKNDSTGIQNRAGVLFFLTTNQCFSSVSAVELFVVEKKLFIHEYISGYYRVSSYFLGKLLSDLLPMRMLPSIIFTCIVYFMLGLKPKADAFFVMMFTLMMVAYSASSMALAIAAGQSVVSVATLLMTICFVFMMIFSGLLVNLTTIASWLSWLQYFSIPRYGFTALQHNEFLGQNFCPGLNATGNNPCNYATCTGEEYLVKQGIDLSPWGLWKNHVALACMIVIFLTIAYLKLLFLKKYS
Procedure: CLD_6hr is a cell-based, multiplexed-readout assay that uses hepatocyte, a human liver primary cell, with measurements taken at 6 hours after chemical dosing in a 96-well plate.CLD_ABCG2_6hr is one of 16 assay component(s) measured or calculated from the CLD_6hr assay. It is designed to make measurements of mRNA induction, a form of inducible reporter, as detected with chemiluminescence signals by Quantitative Nuclease Protection Assay (qNPA) technology.Data from the assay component CLD_ABCG2_6hr was analyzed at the endpoint, CLD_ABCG2_6hr, in the positive analysis fitting direction relative to DMSO as the negative control and baseline of activity. Using a type of inducible reporter, gain-of-signal activity can be used to understand changes in the reporter gene as they relate to the gene ABCG2. Furthermore, this assay endpoint can be referred to as a primary readout. To generalize the intended target to other relatable targets, this assay endpoint is annotated to the transporter intended target family, where subfamily is ABC transporter.
Human hepatocyte cultures were treated daily for two consecutive days with fresh dosing solutions containing appropriate concentrations of the 320 ToxCast chemicals (chemical identities were blinded to CellzDirect and other ToxCast collaborators), vehicle control (0.2% DMSO), and positive control inducers as summarized in Table 1. Due to the large number of treatment groups and chemicals examined, the ToxCast chemicals were divided into two groups (spanning two independent cultures of hepatocytes from separate donor preparations (Hu778: ToxCast plates 1 and 2; Hu776: ToxCast plates 3 and 4). Each preparation of human hepatocyte cultures was treated with respective vehicle control, medium only control, set of six positive controls/reference chemicals for the five hepatic receptor pathways, and a subset of eight of the ToxCast chemicals (indoxacarb, pyrithiobac-sodium, norflurazon, cyhalofop-butyl, methomyl, thiram, acetochlor, and propiconazole). These replicate data, coupled with internal replicates designed within the blinded ToxCast chemical library, provided additional data to evaluate interindividual differences between hepatocyte preparations and their potential impact on chemical profiles.Cell morphology and integrity were evaluated using phase-contrast microscopy as an indicator of hepatocyte cell health (Tyson & Green, 1987). Cultures for each treatment group (i.e., media, vehicle [0.2% DMSO], positive control inducers [multiple concentrations], and the ToxCast chemicals [multiple concentrations]) were observed and cell morphology was assessed relative to vehicle control cultures at each harvest time point (0, 6, 24, or 48 h). […] Images were evaluated at the conclusion of the study to assess changes in cell integrity and account for the effects of chemical exposure on uncharacteristic changes in concentration-dependent gene expression profiles. The results from these determinations of apparent cytotoxicity were annotated (yes/no) alongside the corresponding qNPA data for reference.At the conclusion of each treatment period, hepatocyte cultures (96-well) were washed with 1 volume of HBSS, lysed by addition of 25 ul ArrayPlate lysis buffer (HTG, Tucson, AZ), and 70 ul/well of Denaturation Oil, denatured by incubation at 95C for 10 min, and frozen at approximately -70C until analysis by nuclease protection assay (qNPA) (Roberts et al., 2007). For qNPA analysis, cell lysates were thawed at 50C for approximately 30 min, qNPA probes were added, and samples were incubated at 95C for 10 min to begin the detection process by denaturing the target RNA, dissociating the duplexes and secondary structure hybridization. At the conclusion of the hybridization period, S1 nuclease reagent was added to each sample to digest all nonprotected nucleotides at 50C for 60-90 min. […]
For `O=C(O)COc1ccc(Cl)cc1Cl`, the outcome was “inactive”.
In the case of `O=C1c2ccccc2C(=O)N1SC(Cl)(Cl)Cl`, the outcome was “inactive”.
`COC(=O)c1ccccc1S(=O)(=O)NC(=O)N(C)c1nc(C)nc(OC)n1` was tested, and the outcome was “inactive”.
With `CCC(C)Nc1c([N+](=O)[O-])cc(C(C)(C)C)cc1[N+](=O)[O-]` (stereo not drawn) the outcome was “inactive”.
With `O=C(O)C(F)(F)C(F)(F)C(F)(F)C(F)(F)C(F)(F)C(F)(F)C(F)(F)F` the outcome was “inactive”.
With `CC(C)(C)C(O)C(Oc1ccc(Cl)cc1)n1cncn1` (stereo not drawn) the outcome was “inactive”.
`Clc1ccccc1-c1nnc(-c2ccccc2Cl)nn1` was tested, and the outcome was “inactive”.
With `O=[N+]([O-])/N=C1\NCCN1Cc1ccc(Cl)nc1` the outcome was “inactive”.
With `CCCN(CCC)c1c([N+](=O)[O-])cc(C(F)(F)F)cc1[N+](=O)[O-]` the outcome was “inactive”.
For `CC1(C)C(C=C(Cl)Cl)C1C(=O)OC(C#N)c1ccc(F)c(Oc2ccccc2)c1` (stereo not drawn), the outcome was “inactive”.
With `COP(=O)(OC)OC=C(Cl)Cl` the outcome was “inactive”.
With `CCOCN(C(=O)CCl)c1c(C)cccc1CC` the outcome was “inactive”.
`C[C@H]1[C@H](c2ccc(Cl)cc2)SC(=O)N1C(=O)NC1CCCCC1` was tested, and the outcome was “inactive”.
For `N#Cc1c(Cl)c(Cl)c(Cl)c(C#N)c1Cl`, the AC50 was 20 µM (active).
`CN1CSC(=S)N(C)C1` was tested, and the outcome was “inactive”.
With `CC1(c2ccc(Oc3ccccc3)cc2)OC(=O)N(Nc2ccccc2)C1=O` (stereo not drawn) the outcome was “inactive”.
With `OCCOc1ccccc1` the outcome was “inactive”.
`O=C(O)CCCOc1ccc(Cl)cc1Cl` was tested, and the outcome was “inactive”.
For `N#CN`, the outcome was “inactive”.
With `CC[C@H](C)[C@H]1O[C@]2(C=C[C@@H]1C)C[C@@H]1C[C@@H](C/C=C(\C)[C@@H](O[C@H]3C[C@H](OC)[C@@H](O[C@H]4C[C@H](OC)[C@@H](O)[C@H](C)O4)[C@H](C)O3)[C@@H](C)/C=C/C=C3\CO[C@@H]4[C@H](O)C(C)=C[C@@H](C(=O)O1)[C@]34O)O2` (tested in a mixture with another compound) the outcome was “inactive”.
With `COP(=S)(OC)Oc1ccc([N+](=O)[O-])cc1` the outcome was “inactive”.
For `CNC(=O)/C=C(\C)OP(=O)(OC)OC`, the outcome was “inactive”.
`CCOc1nc(NC)nc(NC(=O)NS(=O)(=O)c2ccccc2C(=O)OC)n1` was tested, and the outcome was “inactive”.
In the case of `CC(C)OC(=O)Nc1cccc(Cl)c1`, the outcome was “inactive”.
For `Oc1ccc(Cl)cc1Cc1ccccc1`, the outcome was “inactive”.
`CCc1ccc(C(=O)NN(C(=O)c2cc(C)cc(C)c2)C(C)(C)C)cc1` was tested, and the outcome was “inactive”.
In the case of `ClC1C(Cl)C(Cl)C(Cl)C(Cl)C1Cl` (stereo not drawn), the outcome was “inactive”.
In the case of `COC(=O)c1ccccc1CS(=O)(=O)NC(=O)Nc1nc(OC)cc(OC)n1`, the outcome was “inactive”.
`CC(C)N(C(=O)COc1nnc(C(F)(F)F)s1)c1ccc(F)cc1` was tested, and the outcome was “inactive”.
For `CNC(=O)Oc1ccccc1OC(C)C`, the outcome was “inactive”.
With `CCC(C)(NC(=O)c1cc(Cl)c(C)c(Cl)c1)C(=O)CCl` (stereo not drawn) the outcome was “inactive”.
`COc1cc(OC)nc(NC(=O)NS(=O)(=O)c2cc(NC=O)ccc2C(=O)N(C)C)n1` was tested, and the outcome was “inactive”.
In the case of `CCC(C)(C)C(=O)OC1=C(c2ccc(Cl)cc2Cl)C(=O)OC12CCCCC2`, the outcome was “inactive”.
`O=[N+]([O-])c1c(Cl)c(Cl)c(Cl)c(Cl)c1Cl` was tested, and the outcome was “inactive”.
`CNC(=O)Oc1cccc(N=CN(C)C)c1` was tested, and the outcome was “inactive”.
`O=S1OCC2C(CO1)C1(Cl)C(Cl)=C(Cl)C2(Cl)C1(Cl)Cl` (stereo not drawn) was tested, and the outcome was “inactive”.
In the case of `CCS(=O)(=O)c1cccnc1S(=O)(=O)NC(=O)Nc1nc(OC)cc(OC)n1`, the outcome was “inactive”.
For `CC(C)(C)C(O)/C(=C\c1ccc(Cl)cc1Cl)n1cncn1` (stereo not drawn), the outcome was “inactive”.
